Some test systems named below: HCT-15 colon; HT29 colon; SNB-75 CNS; SNB-19 CNS; U251 CNS; PC-3 prostate; SK-MEL-5 melanoma; UACC-62 melanoma; LOX IMVI melanoma; SK-MEL-28 melanoma; SK-MEL-2 melanoma; EKVX NSCLC; SN12C renal; UO-31 renal; TK-10 renal; ACHN renal; CAKI-1 renal; A498 renal; MOLT-4 leukemia; CCRF-CEM leukemia.
Common to all, as to test: NCI-60 one-dose screen, 48 h (100 = growth as untreated, 0 = no growth, -100 = all killed)
What all share (settings): 10 µM unless noted

Here are results for eleven compounds from PubChem BioAssay (NCI).

The structures appear in SMILES notation. This is part of a sample that, as a whole, favours compounds with a hit. Of some 83,000 tested, about 20% had one in any assay.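 Results are percent growth after 48 hours of single-concentration exposure. 100 means growth as in untreated cells, lower positive values show inhibition; negative values down to -100 show cell death.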 A number with no mark means an inactive call. Calls of active or inactive are those of the source. The calls were made as follows: active = growth percent below 10; inactive = the rest.

With `COc1cc(/C=C(/c2ccccc2)[N+](=O)[O-])c(OC)c2c1OCO2`, the growth with HCT-15 colon was -30% (active); in the assay on HT29 colon it was 1.28% (active); in the assay on SNB-75 CNS, -92.6% (active); in the assay with SNB-19 CNS, -17.1% (active); in the assay on U251 CNS, -92.9% (active); with PC-3 prostate, -50.5% (active). Besides, the growth in the assay with SK-MEL-5 melanoma is -40.9% (active); in the assay with UACC-62 melanoma, -29.2% (active); with LOX IMVI melanoma, -87.6% (active); with SK-MEL-28 melanoma it was -12.1% (active); with SK-MEL-2 melanoma, -23% (active); with EKVX NSCLC it was -10.5% (active). Also, the growth with SN12C renal is -39% (active); in the assay on UO-31 renal, -100% (active); with TK-10 renal, -88.1% (active); in the assay with ACHN renal it was -70.1% (active); in the assay on CAKI-1 renal it was -65.2% (active); in the assay on A498 renal, -14% (active). Moreover, the growth with MOLT-4 leukemia is -10.5% (active).

For `COc1ccc(/C=N/C2=C(C#N)C(c3ccccc3)c3c(ccc4ccccc34)O2)cc1` (stereo unspecified), the growth in the assay with HCT-15 colon is 22.5%; in the assay on HT29 colon, 5.31% (active); in the assay on SNB-75 CNS, -39.4% (active); in the assay with SNB-19 CNS, 22.9%; in the assay on U251 CNS, 24.1%; with PC-3 prostate, 23.3%. Further, the growth in the assay with SK-MEL-5 melanoma was 20.8%; with UACC-62 melanoma it was 37.3%; with LOX IMVI melanoma it was 28.5%; in the assay on SK-MEL-28 melanoma it was 64.7%; with SK-MEL-2 melanoma, 49.7%; with EKVX NSCLC it was 32.7%. The growth in the assay with SN12C renal is 48%; in the assay with UO-31 renal, 37.5%; in the assay with TK-10 renal, 64.4%; in the assay on ACHN renal, 35.3%; in the assay on CAKI-1 renal it was 13.9%; in the assay with A498 renal it was -6.08% (active). In the assay with MOLT-4 leukemia, the growth is 27.3%.

As to `Nc1nc(N)c2c(n1)NC(c1cccc(Nc3ccnc4cc(C(F)(F)F)ccc34)c1)CC(c1ccc(F)cc1)=N2` (stereo unspecified), the growth in the assay with HCT-15 colon is 21.3%; in the assay on HT29 colon it was 12.5%; with SNB-75 CNS it was 47.1%; in the assay with SNB-19 CNS, 61.3%; in the assay with U251 CNS it was 33.6%; with PC-3 prostate, 34.4%. Also, the growth was 30.4% in the assay on SK-MEL-5 melanoma; 71.4% in the assay on UACC-62 melanoma; 40.5% in the assay with LOX IMVI melanoma; 79.2% in the assay on SK-MEL-28 melanoma; 37.3% with SK-MEL-2 melanoma; 47% in the assay on EKVX NSCLC. Moreover, the growth with SN12C renal was 59.8%; with UO-31 renal, 53.7%; in the assay on TK-10 renal it was 91.8%; in the assay on ACHN renal, 75.5%; in the assay with CAKI-1 renal it was 47.1%; in the assay on A498 renal, 78.1%. Further, the growth was 25% in the assay with CCRF-CEM leukemia and 2.74% (active) in the assay on MOLT-4 leukemia.

With `N#CC(Cc1cccc2ccccc12)c1cc2ccccc2[nH]1` (stereo unspecified), the growth was 88% with HCT-15 colon; 95.7% in the assay on HT29 colon; 88.3% in the assay with SNB-75 CNS; 98.2% in the assay with SNB-19 CNS; 92.3% with U251 CNS; 74.8% with PC-3 prostate. In addition, the growth in the assay with SK-MEL-5 melanoma is 95.6%; in the assay on UACC-62 melanoma it was 70%; with LOX IMVI melanoma, 90.9%; in the assay on SK-MEL-28 melanoma, 102%; with SK-MEL-2 melanoma, 113%; with EKVX NSCLC, 94.1%. Also, the growth is 90.2% with SN12C renal; 51.9% in the assay on UO-31 renal; 108% in the assay on TK-10 renal; 95.2% in the assay on ACHN renal; 73.7% with CAKI-1 renal; 112% with A498 renal. Besides, the growth with CCRF-CEM leukemia was -47% (active); in the assay with MOLT-4 leukemia, 78.2%.

Consider `COC(=O)c1c2c(c(C)[n+]([O-])c1C)C(=O)C(NCCN1CCOCC1)=CC2=O`, for which the growth in the assay with HCT-15 colon is 69.1%; in the assay on HT29 colon, 27.4%; with SNB-75 CNS, 106%; in the assay on SNB-19 CNS, 87.5%; in the assay on U251 CNS, 83.6%; with PC-3 prostate, 75.2%. Also, the growth in the assay with SK-MEL-5 melanoma is 48.5%; in the assay on UACC-62 melanoma it was 68.4%; with LOX IMVI melanoma it was 57.2%; with SK-MEL-28 melanoma, 95.2%; with SK-MEL-2 melanoma, 78.2%; with EKVX NSCLC it was 65.8%. Moreover, the growth in the assay on SN12C renal was 59%; in the assay on UO-31 renal it was 82.2%; with TK-10 renal, 111%; in the assay with ACHN renal it was 85.5%; with CAKI-1 renal it was 73%; in the assay with A498 renal it was 129%. Besides, the growth was 80.2% in the assay with CCRF-CEM leukemia and 88.1% with MOLT-4 leukemia.

Take `CCOC(=O)c1cnn(-c2ccc(S(N)(=O)=O)cc2)c1N`: the growth is 108% in the assay on HCT-15 colon; 102% in the assay on HT29 colon; 78.1% in the assay with SNB-75 CNS; 100% in the assay with SNB-19 CNS; 103% with U251 CNS; 103% with PC-3 prostate. In addition, the growth was 113% with SK-MEL-5 melanoma; 97.5% with UACC-62 melanoma; 96.9% with LOX IMVI melanoma; 106% with SK-MEL-28 melanoma; 93.6% with SK-MEL-2 melanoma; 101% in the assay on EKVX NSCLC. The growth in the assay with SN12C renal is 98%; in the assay with UO-31 renal, 64.8%; in the assay on TK-10 renal it was 99.6%; with ACHN renal it was 116%; with CAKI-1 renal, 150%; with A498 renal, 70.4%. Further, the growth in the assay on CCRF-CEM leukemia is 85.3%; with MOLT-4 leukemia, 100%.

On to `Nc1ncnc2c1C(c1ccc([N+](=O)[O-])cc1)c1sc3c(F)cccc3c1O2` (stereo unspecified), for which the growth in the assay with HCT-15 colon was 102%; in the assay with HT29 colon, 112%; with SNB-75 CNS, 97%; in the assay with SNB-19 CNS it was 102%; in the assay on U251 CNS, 92.4%; with PC-3 prostate it was 91.6%. For the same compound, the growth in the assay with SK-MEL-5 melanoma was 98.4%; in the assay with UACC-62 melanoma it was 81%; in the assay with LOX IMVI melanoma, 84.2%; in the assay with SK-MEL-28 melanoma, 106%; with SK-MEL-2 melanoma, 107%; in the assay on EKVX NSCLC it was 98.4%. Moreover, the growth with SN12C renal was 97.1%; in the assay with UO-31 renal it was 68.4%; in the assay with TK-10 renal, 129%; in the assay with ACHN renal it was 89.8%; in the assay on CAKI-1 renal, 74.9%; with A498 renal, 97.8%. For the same compound, the growth in the assay on CCRF-CEM leukemia was 94.3%; in the assay with MOLT-4 leukemia, 93.4%.

For `O=C1/C(=C/c2cn(-c3ccccc3)nc2-c2ccccc2)SC(=S)N1c1ccccc1`, the growth in the assay on HCT-15 colon is 101%; with HT29 colon, 108%; with SNB-75 CNS, 97.2%; in the assay with SNB-19 CNS, 93.4%; in the assay with U251 CNS, 103%; with PC-3 prostate, 77.9%. Also, the growth is 98.9% in the assay on SK-MEL-5 melanoma; 87.5% with UACC-62 melanoma; 86.8% with LOX IMVI melanoma; 97.4% in the assay on SK-MEL-28 melanoma; 110% with SK-MEL-2 melanoma; 99% in the assay with EKVX NSCLC. The growth in the assay with SN12C renal was 90.7%; in the assay on UO-31 renal it was 82.3%; in the assay with TK-10 renal it was 106%; in the assay on ACHN renal, 95.5%; in the assay on CAKI-1 renal, 87.2%; with A498 renal it was 91.1%. Also, in the assay with MOLT-4 leukemia, the growth is 109%.

As to `COc1ccc(-c2nc(Cl)c3c(C)nn(-c4ccc(F)cc4)c3n2)cc1`, the growth with HCT-15 colon was 110%; with HT29 colon, 98.3%; in the assay on SNB-75 CNS, 104%; with SNB-19 CNS, 99.7%; in the assay with U251 CNS it was 96.5%; in the assay on PC-3 prostate, 89.6%. The growth in the assay on SK-MEL-5 melanoma is 100%; with UACC-62 melanoma, 100%; in the assay on LOX IMVI melanoma, 101%; in the assay with SK-MEL-28 melanoma, 110%; in the assay on SK-MEL-2 melanoma, 91.9%; with EKVX NSCLC, 111%. For the same compound, the growth is 99% with SN12C renal; 97.3% in the assay on UO-31 renal; 98% with TK-10 renal; 106% with ACHN renal; 107% with CAKI-1 renal; 101% in the assay on A498 renal. The growth in the assay with CCRF-CEM leukemia is 102%; in the assay with MOLT-4 leukemia, 103%.

Turning to `O=C(Nc1ccc2ncsc2c1)c1csc(Nc2ccc3[nH]ncc3c2)n1`, the growth in the assay with HCT-15 colon is 26%; with HT29 colon, 19.4%; with SNB-75 CNS, 21.6%; in the assay on SNB-19 CNS, 41.2%; in the assay with U251 CNS, 38.6%; with PC-3 prostate, 40.6%. Besides, the growth in the assay on SK-MEL-5 melanoma was 9.43% (active); with UACC-62 melanoma, 22.7%; with LOX IMVI melanoma, 45%; with SK-MEL-28 melanoma, 69.2%; with SK-MEL-2 melanoma it was 50.6%; in the assay with EKVX NSCLC, 58.6%. The growth with SN12C renal is 49.9%; with UO-31 renal, 50.3%; with TK-10 renal it was 55.2%; in the assay on ACHN renal it was 50.5%; with CAKI-1 renal it was 30.3%; with A498 renal, 36.8%. For the same compound, the growth was 23% in the assay on CCRF-CEM leukemia and 49.8% in the assay with MOLT-4 leukemia.

For the compound `Cc1nc2cccc(NCCCCC(=O)NO)c2c(=O)n1-c1ccccc1`, the growth in the assay on HCT-15 colon was 71.6%; in the assay on HT29 colon, 52.1%; in the assay on SNB-75 CNS it was 45.1%; in the assay on SNB-19 CNS, 65.5%; with U251 CNS, 70.2%; with PC-3 prostate it was 63%. Besides, the growth was 34.9% in the assay with SK-MEL-5 melanoma; 31.8% in the assay with UACC-62 melanoma; 75.8% in the assay on LOX IMVI melanoma; 58.3% in the assay with SK-MEL-28 melanoma; 55.9% with SK-MEL-2 melanoma; 63.8% with EKVX NSCLC. The growth in the assay with SN12C renal is 69.8%; in the assay on UO-31 renal it was 56.6%; in the assay on TK-10 renal, 37.1%; in the assay on ACHN renal it was 54.3%; in the assay on CAKI-1 renal it was 55.6%; with A498 renal, 48.5%. Besides, the growth in the assay on MOLT-4 leukemia is 25.1%.
